Screens: PubChem, National Center for Advancing Translational Sciences (NCATS)
LMNA splice mod – changes lamin A minigene splicing in HeLa cells; HeLa LMNA splicing GFP/RFP minigene ratio, 48 h; Potency, µM (top dose mostly 46.1 µM), for inactives: at the top dose ratio change, negative = inhibition, actives largely listed as inhibitors; 200,000 tested, 0.01% active; AID 1487; active = well fitted inhibition curve with a large enough effect in the signal ratio, with a control signal flat, not every such curve was filed as active; inconclusive = small, poorly fitted or top-dose-only effect, or effect the other way, or a change in a side signal; the % refers to the signal ratio; also: potency is read from the fitted curve at half-maximal effect
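Read-out is the ratio of GFP to DsRed2 object intensity, acquired by 488 nm laser-scanning cytometry on HeLa lamin A-EGFP minigene reporter cells. Compound incubation 48 hrs at 37 °C in Opti-MEM with 2% FBS; DMSO 0.5% final.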
HPGD inh – HPGD (human) dehydrogenase inhibition | P15428 | purified HPGD, NADH fluorescence kinetic, PGE2 substrate | Potency, µM, inactives show top-dose activity change, negative = inhibition, usual class: inhibitors | 150,000 tested, 4.3% active; also: potency is read from the fitted curve at half-maximal effect
Target sequence (P15428 whole entry, looked up): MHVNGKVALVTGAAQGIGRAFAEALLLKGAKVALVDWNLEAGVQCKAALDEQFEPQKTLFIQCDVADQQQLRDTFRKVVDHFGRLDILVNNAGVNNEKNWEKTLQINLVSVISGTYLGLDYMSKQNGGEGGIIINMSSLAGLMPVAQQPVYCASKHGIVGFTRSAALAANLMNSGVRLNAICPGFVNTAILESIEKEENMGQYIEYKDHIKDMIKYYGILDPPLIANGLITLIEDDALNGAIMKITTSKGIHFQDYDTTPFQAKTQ
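NADH formation kinetics: reaction with 30 uM PGE2 and 1 mM NAD+ (final), 20 nM enzyme, Tris-HCl pH 8 with Tween 20, after 15 min compound preincubation at room temperature. Fluorescence change, last versus first of five reads.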
KinaseGlo FLuc – counter-screen: inhibitors of Kinase-Glo firefly luciferase | Potency, µM (series often up to 38.3 µM), inactives show top-dose activity change, negative = inhibition, hits mostly inhibitors | Kinase-Glo luciferase, ATP luminescence, 8 min | 200,000 tested, 0.28% active | AID 1379; active = well fitted inhibition curve with a large enough effect; inconclusive = small, poorly fitted or top-dose-only effect; also: potency is read from the fitted curve at half-maximal effect; nearly all actives have a fitted effect of over 60% in size
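Luminescence was the read-out, taken after 8-minute incubation at ambient temperature. Luciferase turned over luciferin with 10 uM ATP in imidazole pH 7.2 buffer containing KCl, MgCl2, Tween 20 and BSA.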
PNC assembly inh – blocks assembly of the perinucleolar compartment; AID 2417; PC3M PTB-GFP, PNC prevalence imaging, 16 h; active compounds read low; activity change (PNC), negative = inhibition, % at 10 µM; 140,000 tested, 3.1% active;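 active = readout at or below -70, meaning at least 70% loss of cells showing the perinucleolar compartment, a nuclear body marking cancer cells; inconclusive = readout between -30 and a set limit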;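 also: plate controls were DMSO wells for no effect and camptothecin positive control wells for full effect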
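Compounds are pinned in duplicate onto adhered PC3M cells stably expressing GFP-tagged PTB and incubated 16 h at 37 C. Cells are then fixed, nuclei stained with Hoechst, and PNC-positive cells counted.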
ALDH1A1 block – blocks purified human ALDH1A1 activity. P00352. Purified ALDH1A1, NADH fluorescence, propionaldehyde substrate. Potency, µM (top dose mostly 75.3 µM), inactives show at the top dose activity, negative = inhibition, most hits filed as inhibitors. 220,000 tested, 7.3% active. AID 1030;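 also: potency is read from the fitted curve at half-maximal effect; plate controls were no enzyme wells and a reference inhibitor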
Target sequence (P00352 whole entry, looked up): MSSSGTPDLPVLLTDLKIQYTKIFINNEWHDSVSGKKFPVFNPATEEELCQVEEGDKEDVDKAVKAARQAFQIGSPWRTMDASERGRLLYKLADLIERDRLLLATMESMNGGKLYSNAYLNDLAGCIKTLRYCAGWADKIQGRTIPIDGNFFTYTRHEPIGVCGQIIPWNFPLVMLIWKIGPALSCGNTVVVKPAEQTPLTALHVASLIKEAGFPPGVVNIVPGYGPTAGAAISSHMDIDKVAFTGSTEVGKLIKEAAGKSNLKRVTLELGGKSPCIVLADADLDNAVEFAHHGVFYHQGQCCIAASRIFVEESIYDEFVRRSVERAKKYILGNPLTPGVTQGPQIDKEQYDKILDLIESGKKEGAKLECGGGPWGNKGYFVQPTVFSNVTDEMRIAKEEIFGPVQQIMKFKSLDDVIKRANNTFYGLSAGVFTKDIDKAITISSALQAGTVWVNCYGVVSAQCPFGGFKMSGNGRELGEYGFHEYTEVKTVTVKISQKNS
* marks the source's active call; other numbers are inactive results; ? = inconclusive; · = not tested or not shown; [ ] = dose if it differs, or a comment. Only some compounds are listed: those with a hit (about 10% of all), similar ones and a draw of the others. Unless noted, calls follow the shape of the dose curve; as a rule, active = well fitted inhibition curve with a large enough effect (not every such curve was filed as active); inconclusive = small, poorly fitted or top-dose-only effect, or another doubt; inactive = no such curve, though single readings can be large or run the other way. Unless noted, % is scaled to controls: 0 for no effect and ±100 for the full control effect.

SMILES	LMNA splice mod	HPGD inh	KinaseGlo FLuc	PNC assembly inh	ALDH1A1 block
Cc1ccc(/C=N/NC(=O)c2ccc(Br)o2)s1	30%	-13%	-6%	-98*	7%
CC1CCCCN1CCCNC(=O)c1sc2ncccc2c1-n1cccc1 (centres undefined)	6%[46 µM]	·	·	·	·
O=C1[C@H]2[C@H]3[C@H](O)[C@H](O)C/C(=N/OC[C@@H](O)COCc4ccco4)[C@H]3CC[C@@H]2C(=O)N1Cc1ccccc1	·	·	·	·	1%[13.5 µM]
COc1ccc2c(c1)C(c1ccccc1OC)CC(=O)O2 (centres undefined)	·	-9%	0%[39.9 µM]	·	?
COc1ccc(N(C(=O)c2ccco2)S(=O)(=O)c2cccc([N+](=O)[O-])c2)cc1	4%	?	4%	70	-13%
CCOC(=O)C1(CCCc2ccccc2)CCN(C(=O)c2cnc(C)cn2)CC1	·	·	3%	·	4.5µM*
Cc1cc(C)c2c(-n3cccc3)nn(C)c2n1	12%	-16%	-1%	-109*	-4%
CN1CCN(NC(=O)CN2C(=O)/C(=C/c3ccccc3Cl)SC2=S)CC1	-22%	13µM*	3%	-10	?
c1ccc(Nc2ncnc3ccc(-c4cccnc4)cc23)cc1	?	-22%	-1%	·	-2%
CCOC(=O)c1c(NC(=S)NCCc2ccccc2)sc2c1CC(C(C)C)OC2 (centres undefined)	?	-9%	2%	?	25µM*
COCCn1c(=O)c(-c2cc(F)cc(F)c2)nc2cnc(OC)nc21	·	?	0%	·	?
CCOc1ccc(CNC(=O)Cn2c(=O)c3cccn3c3ccc(F)cc32)cc1OC	6%[46 µM]	·	·	·	·
COc1ccc(/C=C/C(=O)c2ccc[nH]2)cc1OC	?	-20%	-7%	-4	-7%
COc1ccccc1N1CCN(C(=O)c2sc3nc(-c4ccccc4)cn3c2C)CC1	-25%	-5%	9%	-95*	5%
CCOC(=O)c1c(N)sc(C)c1-c1ccccc1	·	25µM*	-2%[39.9 µM]	·	?
Cc1ccn2c(C=O)c(-c3ccc(F)cc3)c(C=O)c2c1	·	·	-2%	·	13µM*
CC1=CC(C)=Nc2ccccc2N1	-5%	-15%	-21%	2	?
C=CCSc1nc2c(N)ncnc2n1[C@@H]1O[C@H](CO)[C@@H](O)[C@@H]1O	·	-2%	-2%[7.66 µM]	·	7%[13.5 µM]
O=C(c1ccccc1)c1cc2ccc(O)cc2oc1=O	2%	?	11µM*	22	?
COc1ccc(CNc2ncnc3ccc(-c4c(C)noc4C)cc23)c(OC)c1	2.8µM*	·	·	·	20%
Cn1[nH]c(CSc2ccc(Cl)cc2)cc1=O	7%[46 µM]	·	1%	·	1.8µM*
S=C=Nc1cccc(NC(=S)NCCCCNC(=S)Nc2cccc(N=C=S)c2)c1	·	-12%	1%	·	?
COc1ncnc2sc(-c3ccccc3)cc12	6%	?	10µM*	13	?
CCN1CCN(S(=O)(=O)Cc2ccccc2)CC1	4%	-13%	0%	12	10%
Cc1ccc(S(=O)(=O)N2c3ccccc3NC(=O)CC2C)cc1 (centres undefined)	-1%	1%	6%	45	6%
SMILES	LMNA splice mod	HPGD inh	KinaseGlo FLuc	PNC assembly inh	ALDH1A1 block
Cn1cc(/C=N\NC(=O)C2COc3ccccc3O2)c2ccccc21 (centres undefined)	?	?	1%	?	?
O=C(Nc1nccs1)c1ccccn1	?	·	-14%	·	-7%
Cc1ccc(S(=O)(=O)NC(=O)Nc2ccc(F)cc2)cc1	3%	-9%	2%	?	-1%
CCCCNC(=O)c1ccc(N2CCOCC2)c(NS(=O)(=O)c2ccc(OC)cc2)c1	6%	-12%	2%	?	8.9µM*
CCN(Cc1ccccc1)S(=O)(=O)c1ccc(F)c(C(=O)Nc2cc(C(F)(F)F)ccc2Cl)c1	-16%[46 µM]	·	·	·	·
CCOc1ccc(-c2nc(CSc3nnc(N)s3)cs2)cc1	-9%	-20%	14%	-18	-5%
O=C(Nc1cccc(F)c1)N1CCC2(CC1)CCN(C(=O)c1ccco1)CC2	·	-4%	0%	·	1%
O=C1Nc2ccccc2/C1=C/C(=O)c1cccs1	-2%	?	13%	-28	?
COc1ccc(N2C(=O)CC(N3CCN(c4ccccc4F)CC3)C2=O)cc1 (centres undefined)	7%	-4%	1%	-97*	?
Cc1cccc(-c2oc(C)c(C)[n+]2[O-])c1	-9%	-12%	2%	12	3.5µM*
CCn1c2ccccc2c2cc(C3C(C#N)=C(N)Oc4n[nH]c(COC)c43)ccc21 (centres undefined)	?	?	2%	?	1.8µM*
CCCN(CCC)C1=N/C(=C\c2ccco2)C(=O)N1c1ccccc1	6%	?	13%	17	14µM*
COc1ccc(C=Nc2c(O)ccc3ccccc23)cc1OC	·	-25%	-2%[7.66 µM]	·	?
CCn1cc(C(=O)OCC(=O)c2cc(C)n(-c3ccc(OC(F)F)cc3)c2C)c(=O)c2ccc(C)nc21	1%	-8%	0%	?	10µM*
COc1ccc(-c2nc(CSc3nc4ncccc4[nH]3)c(C)o2)cc1OC	-29%[46 µM]	·	·	·	·
CC(=O)c1c(C)nc(-c2ccc(Cl)cc2Cl)n1O	-8%	-16%	2%	-100*	9%
C/C(=N\NC(=O)c1cccnc1)c1c(O)cc(C)oc1=O	1%	-18%	-6%	10	25µM*
O=C1c2ccccc2C(=O)N1CCCCN(C(=O)c1cccc([N+](=O)[O-])c1)c1ccc(Cl)cc1	0%	-21%	-1%	58	3.2µM*
CCCCSCCCNC(=O)C1CCC(CNS(=O)(=O)c2c(C)cc(C)cc2C)CC1 (centres undefined)	-22%[46 µM]	·	·	·	·
COc1cc(SC)ccc1C(=O)N1CCCCCC1	?	3.2µM*	0%	-17	6%
COC(=O)[C@@]1(Cc2ccc(F)cc2)[C@@H]2[C@@H](CC(=O)[C@H]2CC(=O)C(=O)N(C)C)CN1C(=O)c1ccccc1	5%	-2%	10%	30	20%
CS(=O)(=O)N1CCC2(CC1)CN(c1ccccc1)C2	·	-8%	-4%	·	10%
Cn1c(-c2ccccc2)n[nH]c1=S	·	·	·	·	-4%
Cc1ccc(N2CC(NC(=O)c3cccc(Cl)c3)CC2=O)cc1C (centres undefined)	16%[46 µM]	·	·	·	·
Cc1occc1C(=O)Nc1ccc(S(=O)(=O)N2CCCC2)cc1	?	-12%	-5%	-3	?
Cc1ccc(CCC(=O)Nc2ccc(S(N)(=O)=O)cc2)o1	5%	-25%	2%	12	14µM*
CS(=O)(=O)Nc1cccc(-c2cncnc2NCc2cccs2)c1	-6%	-20%	-1%	·	10%
